The text below walks through data of PubChem BioAssay (NCATS).

Results filed as inconclusive are left out. Calls of active or inactive are those of the source. Calls follow the shape of the dose curve; as a rule, active = well fitted cell-killing curve with a large enough effect; inconclusive = small, poorly fitted or top-dose-only effect, or effect the other way; inactive = no such curve, though single readings can be large or run the other way.
Potency is read from the fitted curve at half-maximal effect.

A short description of the assay: Quantitative High-Throughput drug screen in 47 multiple myeloma cell lines against the NCATS MIPE library collection: XG1_PLB cell viability assay (AID 1919866). Also: nearly all actives have a fitted effect of over 35% in size. As to conditions: CellTiter-Glo ATP, 48 h; series mostly up to 45.8 µM. The gist of the method:
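Inhibition of viability over 48 h was scored by ATP content (CellTiter-Glo) in 500-cell wells. Zero and full viability were defined by media-only and DMSO-only wells.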
(In ATP-based viability assays light output follows the ATP content of the culture.)
Consider `Cc1cccc(C=NNc2cc(N3CCOCC3)nc(OCCc3ccccn3)n2)c1`, for which the Potency was 23.5 µM (active).

As to `CCNC(=O)Nc1ccc2ncc(Nc3ccc(C)cc3)nc2n1`, the Potency was 0.332 µM (active).

On to `O=C(c1cncc(Br)c1)N1CCC(N2CCCC2)CC1`, for which the Potency result was “inactive”.

As for `COc1cc(C(C)C)c2c(c1)S(=O)(=O)N(COc1cc(=O)n3cccc(OCCN4CCCCC4)c3n1)C2=O`, the Potency is 2.09 µM (active).

On to `CN(C1CCc2c(c3ccccc3n2CC(=O)O)C1)S(=O)(=O)c1ccc(F)cc1` (centres undefined), for which the Potency is 3.72 µM (active).

Regarding `CC(=O)c1c(C)c2cnc(Nc3ccc(N4CCNCC4)cn3)nc2n(C2CCCC2)c1=O`, the Potency is 14.8 µM (active).

`C1Cc2[nH]nc(-c3nn[nH]n3)c2C1`: the Potency result is “inactive”.

In the case of `CC(=O)SC[C@@H](C)C(=O)N1CCC[C@H]1C(=O)N[C@@H](Cc1ccccc1)C(=O)O`, the Potency entry is “inactive”.

With `COc1ccc(OC)c(-c2nnc3ccc(-c4ccc(OC)c(O[C@@H]5CCOC5)c4)nn23)c1`, the Potency was 7.43 µM (active).

On to `COc1ccc(CC2c3cc(OC)c(OC)cc3CC[N+]2(C)CCC(=O)OCCCCCOC(=O)CC[N+]2(C)CCc3cc(OC)c(OC)cc3C2Cc2ccc(OC)c(OC)c2)cc1OC` (centres undefined), for which the Potency is 1.46 µM (active).

For `CC(C)c1ccccc1Cc1cc(C(=O)Nc2ccc(S(=O)(=O)c3ccccc3C(C)(C)C)cc2)c(O)c(O)c1O`, the Potency was 3.72 µM (active).

Regarding `Cc1c(NC(=O)OC[C@@H]2COCCN2)cn2ncnc(Nc3ccc4c(cnn4Cc4cccc(F)c4)c3)c12`, the Potency was 0.0833 µM (active).

As for `Nc1ccc(S(=O)(=O)Nc2ncccn2)cc1`, the Potency entry is “inactive”.

Take `COc1cc(C)c(Sc2cnc(NC(=O)c3ccc(CNC(C)C(C)C)cc3)s2)cc1C(=O)N1CCN(C(C)=O)CC1` (centres undefined): the Potency is 18.7 µM (active).
